# From the supplement of paper PMC6555819
# Columns and labels:
# Experiment in all cases: PBM binding z-score (relative to random genomic background probes); higher = stronger binding; sequences stand for … in GC…GCGATTGACAGCGTAGAATGAAGG
# [1] = test system: FXR:RXRa (NR concentration 270 nM, RXRa partner concentration 90 nM)
# How it was run: (§1)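 For binding z-scores, the reference was random background probes on custom Agilent 4×180K protein-binding microarrays. These arrays were incubated 1 h with ligand-free nuclear receptor dimers in PBS pH 7.4, 2% milk, 0.02% Triton X-100, 1 mM DTT, 0.2 mg/mL BSA and 0.4 mg/ml salmon testes DNA. Fluorescence was scanned after antibody detection of each partner (one per run) and regression-normalized.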
# [2] = test system: LXRa:RXRa (NR concentration 270 nM, RXRa partner concentration 90 nM)
# How it was run: as §1
# [3] = test system: LXRa homodimer (NR concentration 270 nM)
# How it was run: as §1
# [4] = test system: LXRb:RXRa (NR concentration 270 nM, RXRa partner concentration 90 nM)
# How it was run: as §1
# [5] = test system: LXRb homodimer (NR concentration 270 nM)
# How it was run: as §1
# [6] = test system: PPARa:RXRa (NR concentration 270 nM, RXRa partner concentration 90 nM)
# How it was run: as §1
# [7] = test system: PPARg:RXRa (NR concentration 180 nM, RXRa partner concentration 90 nM)
# How it was run: as §1
# [8] = test system: PPARg:RXRa 270nM:90nM, anti-RXR (NR concentration 270 nM, RXRa partner concentration 90 nM)
# How it was run: as §1
# [9] = test system: PPARg:RXRa 30nM:10nM, anti-RXR (NR concentration 30 nM, RXRa partner concentration 10 nM)
# How it was run: as §1
# [10] = test system: PPARg:RXRa 90nM:30nM, anti-RXR (NR concentration 90 nM, RXRa partner concentration 30 nM)
# How it was run: as §1
sequence,measurement,setting,value
AGAACGAGGGCCATGAGTTGATAGCACGGGTGGC,PBM binding z-score,[1],-0.356
same,PBM binding z-score,[2],-0.437
same,PBM binding z-score,[3],-0.767
same,PBM binding z-score,[4],-0.687
same,PBM binding z-score,[5],-0.764
same,PBM binding z-score,[6],-0.163
same,PBM binding z-score,[7],0.614
same,PBM binding z-score,[8],-0.0464
same,PBM binding z-score,[9],-0.464
same,PBM binding z-score,[10],-0.23
GCTTGTAGATAAAGGTTAAGAAAGACTAAGCTAA,PBM binding z-score,[1],0.528
same,PBM binding z-score,[2],2.06
same,PBM binding z-score,[3],0.00551
same,PBM binding z-score,[4],1.54
same,PBM binding z-score,[5],-0.409
same,PBM binding z-score,[6],2.29
same,PBM binding z-score,[7],1.41
same,PBM binding z-score,[8],2.24
same,PBM binding z-score,[9],0.494
same,PBM binding z-score,[10],1.88
TCGTATAGGTAAATGCTAGGTGAAAGTCCGATCT,PBM binding z-score,[1],0.843
same,PBM binding z-score,[2],0.876
same,PBM binding z-score,[3],0.236
same,PBM binding z-score,[4],0.653
same,PBM binding z-score,[5],0.0986
same,PBM binding z-score,[6],0.931
same,PBM binding z-score,[7],0.156
same,PBM binding z-score,[8],1.84
same,PBM binding z-score,[9],3.04
same,PBM binding z-score,[10],2.54
GCGACTGGGGGAAAGCAGGTTACCATAAGGTTGG,PBM binding z-score,[1],0.271
same,PBM binding z-score,[2],0.375
same,PBM binding z-score,[3],-0.178
same,PBM binding z-score,[4],1.5
same,PBM binding z-score,[5],2.74
same,PBM binding z-score,[6],1.75
same,PBM binding z-score,[7],0.956
same,PBM binding z-score,[8],1.47
same,PBM binding z-score,[9],0.539
same,PBM binding z-score,[10],1.33
TCAGTCAGGTGAAGGTAACTCAGGTACGCAGTCG,PBM binding z-score,[1],1.03
same,PBM binding z-score,[2],1.75
same,PBM binding z-score,[3],-0.167
same,PBM binding z-score,[4],0.908
same,PBM binding z-score,[5],0.224
same,PBM binding z-score,[6],1.1
same,PBM binding z-score,[7],0.838
same,PBM binding z-score,[8],2.17
same,PBM binding z-score,[9],3.25
same,PBM binding z-score,[10],2.69
TCTTATAGGTAAAAGGTGAAAGTCGGTGTGGTAA,PBM binding z-score,[1],2.14
same,PBM binding z-score,[2],2.25
same,PBM binding z-score,[3],0.401
same,PBM binding z-score,[4],2.19
same,PBM binding z-score,[5],0.39
same,PBM binding z-score,[6],5.39
same,PBM binding z-score,[7],8.99
same,PBM binding z-score,[8],8.57
same,PBM binding z-score,[9],8.65
same,PBM binding z-score,[10],9.86
CGTCCAAGGTCCGAGAGGTCAGTGAATGCCGAGT,PBM binding z-score,[1],2.4
same,PBM binding z-score,[2],1.89
same,PBM binding z-score,[3],1.06
same,PBM binding z-score,[4],1.86
same,PBM binding z-score,[5],-0.631
same,PBM binding z-score,[6],2.26
same,PBM binding z-score,[7],-0.135
same,PBM binding z-score,[8],0.688
same,PBM binding z-score,[9],-0.759
same,PBM binding z-score,[10],-0.083
TCAAGTAGGTTACCAATGGGGCATTCAGCTTTCT,PBM binding z-score,[1],0.176
same,PBM binding z-score,[2],1.6
same,PBM binding z-score,[3],-0.145
same,PBM binding z-score,[4],1.17
same,PBM binding z-score,[5],-0.449
same,PBM binding z-score,[6],2.16
same,PBM binding z-score,[7],2.1
same,PBM binding z-score,[8],2.92
same,PBM binding z-score,[9],3.34
same,PBM binding z-score,[10],3.02
ATCGAAAGGCCGACGAGGTGAGTATACACCGTTT,PBM binding z-score,[1],0.135
same,PBM binding z-score,[2],-0.127
same,PBM binding z-score,[3],-0.565
same,PBM binding z-score,[4],-0.439
same,PBM binding z-score,[5],-0.414
same,PBM binding z-score,[6],-0.0782
same,PBM binding z-score,[7],0.686
same,PBM binding z-score,[8],-0.414
same,PBM binding z-score,[9],-0.0742
same,PBM binding z-score,[10],-0.119
CCTACTGGTCCAAAGGTCATTGATTCCAATGCTC,PBM binding z-score,[1],4.78
same,PBM binding z-score,[2],5.17
same,PBM binding z-score,[3],4.86
same,PBM binding z-score,[4],5.02
same,PBM binding z-score,[5],1.52
same,PBM binding z-score,[6],5.67
same,PBM binding z-score,[7],9.11
same,PBM binding z-score,[8],9.11
same,PBM binding z-score,[9],7.82
same,PBM binding z-score,[10],9.09
TAGCCTAGGTCATTCAGGGGCCAATATAGAAAGC,PBM binding z-score,[1],4.5
same,PBM binding z-score,[2],4.59
same,PBM binding z-score,[3],1.12
same,PBM binding z-score,[4],3.78
same,PBM binding z-score,[5],1.21
same,PBM binding z-score,[6],3.97
same,PBM binding z-score,[7],2.41
same,PBM binding z-score,[8],2.82
same,PBM binding z-score,[9],0.793
same,PBM binding z-score,[10],1.51
TCAGACAGGTGAAGGTAACTCCGGTACGCAGTCG,PBM binding z-score,[1],0.787
same,PBM binding z-score,[2],2.08
same,PBM binding z-score,[3],-0.352
same,PBM binding z-score,[4],0.966
same,PBM binding z-score,[5],-0.314
same,PBM binding z-score,[6],1.21
same,PBM binding z-score,[7],0.509
same,PBM binding z-score,[8],2.09
same,PBM binding z-score,[9],3.78
same,PBM binding z-score,[10],2.96
CCGACTGGGGCAGTAAGGTTACCATACCATCCGG,PBM binding z-score,[1],0.252
same,PBM binding z-score,[2],-0.0103
same,PBM binding z-score,[3],-0.54
same,PBM binding z-score,[4],-0.134
same,PBM binding z-score,[5],-0.789
same,PBM binding z-score,[6],1.16
same,PBM binding z-score,[7],1.03
same,PBM binding z-score,[8],1.17
same,PBM binding z-score,[9],-0.0768
same,PBM binding z-score,[10],0.343
TCCAGCAGGCCAGAGGGTCACTCAAGAGGTACGG,PBM binding z-score,[1],0.97
same,PBM binding z-score,[2],1.16
same,PBM binding z-score,[3],-0.45
same,PBM binding z-score,[4],1.18
same,PBM binding z-score,[5],-1.14
same,PBM binding z-score,[6],2.23
same,PBM binding z-score,[7],0.983
same,PBM binding z-score,[8],1.87
same,PBM binding z-score,[9],1.59
same,PBM binding z-score,[10],1.79
CCTAGTTGGTCAGGCGGTCACACACCGGATATGA,PBM binding z-score,[1],0.554
same,PBM binding z-score,[2],0.309
same,PBM binding z-score,[3],0.525
same,PBM binding z-score,[4],0.155
same,PBM binding z-score,[5],0.122
same,PBM binding z-score,[6],0.32
same,PBM binding z-score,[7],0.706
same,PBM binding z-score,[8],0.973
same,PBM binding z-score,[9],-0.186
same,PBM binding z-score,[10],0.129
TCTTGTTGATCAACAGGAGGTTAAGAAAGATCGA,PBM binding z-score,[1],-0.388
same,PBM binding z-score,[2],1.08
same,PBM binding z-score,[3],0.0425
same,PBM binding z-score,[4],0.962
same,PBM binding z-score,[5],-0.0113
same,PBM binding z-score,[6],1.21
same,PBM binding z-score,[7],-0.165
same,PBM binding z-score,[8],1.01
same,PBM binding z-score,[9],2.18
same,PBM binding z-score,[10],2.1
TCTTGTGGATCAAAGGTTAAGAAAGCCGAAGCCT,PBM binding z-score,[1],1.78
same,PBM binding z-score,[2],1.88
same,PBM binding z-score,[3],0.101
same,PBM binding z-score,[4],2.08
same,PBM binding z-score,[5],0.0498
same,PBM binding z-score,[6],4.58
same,PBM binding z-score,[7],7.94
same,PBM binding z-score,[8],7.64
same,PBM binding z-score,[9],7.24
same,PBM binding z-score,[10],8.31
CGTCAAAGTTCAACCAAGGTAACGTAAAGCACGC,PBM binding z-score,[1],7.34
same,PBM binding z-score,[2],6.27
same,PBM binding z-score,[3],4.15
same,PBM binding z-score,[4],4.07
same,PBM binding z-score,[5],1.7
same,PBM binding z-score,[6],5.02
same,PBM binding z-score,[7],5.31
same,PBM binding z-score,[8],5.53
same,PBM binding z-score,[9],2.39
same,PBM binding z-score,[10],4.77
TCCATTAGTTGATTAGGGCAACCGAAACAGCGGA,PBM binding z-score,[1],0.464
same,PBM binding z-score,[2],0.43
same,PBM binding z-score,[3],0.384
same,PBM binding z-score,[4],0.197
same,PBM binding z-score,[5],0.366
same,PBM binding z-score,[6],0.857
same,PBM binding z-score,[7],0.199
same,PBM binding z-score,[8],2.15
same,PBM binding z-score,[9],3.94
same,PBM binding z-score,[10],2.76
TTACCAAGGTGGGCTGAGGTCGTTGATCCAACTC,PBM binding z-score,[1],1.56
same,PBM binding z-score,[2],0.463
same,PBM binding z-score,[3],-0.083
same,PBM binding z-score,[4],0.938
same,PBM binding z-score,[5],-0.656
same,PBM binding z-score,[6],0.97
same,PBM binding z-score,[7],-0.473
same,PBM binding z-score,[8],0.212
same,PBM binding z-score,[9],-0.219
same,PBM binding z-score,[10],-0.0469
CGTCAAGGTTCAACTAAGGTAACGTAAAGCACGC,PBM binding z-score,[1],5.26
same,PBM binding z-score,[2],4.66
same,PBM binding z-score,[3],1.12
same,PBM binding z-score,[4],2.96
same,PBM binding z-score,[5],0.335
same,PBM binding z-score,[6],4.18
same,PBM binding z-score,[7],2.49
same,PBM binding z-score,[8],2.73
same,PBM binding z-score,[9],0.464
same,PBM binding z-score,[10],1.82
CTCGAAAGATCGGTTGAGGTGAGTATACGGATAA,PBM binding z-score,[1],0.238
same,PBM binding z-score,[2],-0.622
same,PBM binding z-score,[3],-0.531
same,PBM binding z-score,[4],-0.146
same,PBM binding z-score,[5],-0.43
same,PBM binding z-score,[6],0.0167
same,PBM binding z-score,[7],-0.0366
same,PBM binding z-score,[8],-0.226
same,PBM binding z-score,[9],-0.244
same,PBM binding z-score,[10],-0.262
CCGACTGGGGCAAAGGTTACTATACTCAGTACGA,PBM binding z-score,[1],1.1
same,PBM binding z-score,[2],1.13
same,PBM binding z-score,[3],0.145
same,PBM binding z-score,[4],1.83
same,PBM binding z-score,[5],-0.765
same,PBM binding z-score,[6],4.86
same,PBM binding z-score,[7],10.7
same,PBM binding z-score,[8],8.89
same,PBM binding z-score,[9],8.85
same,PBM binding z-score,[10],9.45
ATCGAAAGGTCGTGGGGTGAGTATACAGAAAGGC,PBM binding z-score,[1],6.2
same,PBM binding z-score,[2],4.88
same,PBM binding z-score,[3],0.955
same,PBM binding z-score,[4],4.76
same,PBM binding z-score,[5],2.35
same,PBM binding z-score,[6],5.78
same,PBM binding z-score,[7],5.25
same,PBM binding z-score,[8],5.38
same,PBM binding z-score,[9],2.16
same,PBM binding z-score,[10],3.9
